A selection: hits, their analogues and other compounds. The true share with any hit is near 19%.
DT40 TDP1 CPT – growth inhibition of DT40 Tdp1-/-;hTDP1 cells with camptothecin (screen for TDP1 inhibitors); chicken DT40 Tdp1-/-;hTDP1 cells + 20 nM CPT, ATP luminescence, 48 h; Potency, µM (series often up to 46.2 µM), inactives show at the highest dose activity change, negative = growth inhibition, hits mostly inhibitors; AID 686979; 12% of 420,000 active; note: nearly all actives have a fitted effect of over 55% in size
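Cell growth measured by CellTiter-Glo luminescence after a minimum 48 h, 37 C compound exposure with 20 nM CPT in Tdp1-knockout DT40 cells stably expressing hTDP1, seeded 400/well; qHTS titration format.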
Gal4-VP16 FLuc – counter-screen for ROR gamma inhibitors: Gal4-VP16 reporter | Drosophila S2 Gal4-VP16 UAS-luciferase, luminescence, 20 h | Potency, µM (highest dose often 53.6 µM), without a hit: at the highest dose activity, negative = inhibition, actives largely listed as inhibitors | 3.5% of 310,000 active | AID 2546;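 note: Gal4-VP16 expression switched on by copper sulfate through the metallothionein promoter; nearly all actives have a fitted effect of over 50% in size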
TDP1 cell noCPT – qHTS for Inhibitors of human tyrosyl-DNA phosphodiesterase 1 (TDP1): qHTS in cells in absence of CPT | DT40 Tdp1-/- hTDP1 cells, no CPT, ATP luminescence, 48 h | Potency, µM (doses to about 46.2 µM), inactives show top-dose activity change, negative = growth inhibition, most hits filed as inhibitors | 15% of 420,000 active | AID 686978, 2013; note: nearly all actives have a fitted effect of over 55% in size
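No-CPT arm: Tdp1-/-;hTDP1 DT40 cells (400/well) plus compounds, incubated ≥48 hr at 37 °C. Readout CellTiter-Glo luminescence.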
RORgamma inh – inhibitors of mouse ROR gamma transcriptional activity | P51450 | Drosophila S2 Gal4-RORgamma UAS-luciferase reporter, 20 h | Potency, µM (highest dose often 53.6 µM), inactives show at the top dose activity change, negative = inhibition, actives largely listed as inhibitors | 5.4% of 310,000 active | AID 2551; note: nearly all actives have a fitted effect of over 60% in size
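Compounds are pin-transferred onto Drosophila Schneider cells expressing a copper-inducible Gal4–ROR gamma transactivation domain fusion. After 1 hr, copper sulfate is added to 700 uM final; luciferase is read 20 hr later.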
TDP1 block – blocks human tyrosyl-DNA phosphodiesterase 1 | Potency, µM (doses to about 130 µM), inactives show at the top dose activity change, negative = inhibition, most hits filed as inhibitors | recombinant TDP1, AlphaScreen DNA substrate cleavage | 0.28% of 350,000 active | Q9NUW8; note: nearly all actives have a fitted effect of over 40% in size
Target sequence (Q9NUW8 whole entry, looked up): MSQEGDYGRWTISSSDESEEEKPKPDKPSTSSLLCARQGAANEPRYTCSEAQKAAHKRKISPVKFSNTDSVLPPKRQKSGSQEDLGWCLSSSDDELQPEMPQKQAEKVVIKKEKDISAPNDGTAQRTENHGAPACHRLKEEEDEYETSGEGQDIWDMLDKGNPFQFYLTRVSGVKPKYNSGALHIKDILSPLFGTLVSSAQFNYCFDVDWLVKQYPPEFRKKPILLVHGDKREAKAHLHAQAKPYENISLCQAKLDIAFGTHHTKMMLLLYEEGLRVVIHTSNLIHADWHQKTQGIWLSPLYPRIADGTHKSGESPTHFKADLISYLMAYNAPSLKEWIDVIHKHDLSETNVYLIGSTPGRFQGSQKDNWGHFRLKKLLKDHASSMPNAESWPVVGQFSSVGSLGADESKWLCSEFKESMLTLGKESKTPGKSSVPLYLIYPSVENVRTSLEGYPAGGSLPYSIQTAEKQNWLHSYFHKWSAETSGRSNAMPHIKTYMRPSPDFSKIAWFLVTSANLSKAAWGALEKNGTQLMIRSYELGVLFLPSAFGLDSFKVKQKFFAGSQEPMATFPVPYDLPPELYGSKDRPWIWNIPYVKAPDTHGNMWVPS
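Enzyme-compound mixtures sat 15 min at room temperature, followed by a 5 min reaction with 15 nM final substrate and 10 min with AlphaScreen beads. Recombinant human Tdp1 was used at 1 nM final.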
An asterisk follows results filed as active; ? = inconclusive; . = no result given; [ ] = another dose, or the depositor's remark. Calls come from the whole dose curve; as a rule, active = well fitted curve in the direction sought with a large enough effect; inconclusive = small, poorly fitted or top-dose-only effect, or another doubt; inactive = no such curve, though single readings can be large; an effect the other way counts as inactive or inconclusive. % is set by controls: 0 for no effect and ±100 for the full control effect; potency is the fitted concentration of half-maximal effect.

SMILES	DT40 TDP1 CPT	Gal4-VP16 FLuc	TDP1 cell noCPT	RORgamma inh	TDP1 block
CCC(C)NC(=O)c1ccc2nc(-c3cccs3)c(-c3cccs3)nc2c1 (stereo not given)	10µM*	.	13µM*	.	-2%
COc1ccc(/C=C(/C#N)c2nc(-c3cc4ccccc4oc3=O)cs2)cc1	?	.	15µM*	.	0%[12.3 µM]
COc1cc(Cl)c(C)cc1NC(=O)COc1ccc(C)nc1[N+](=O)[O-]	?	.	?	.	-1%
COc1ccc(C2CC(c3ccccc3)=NN2C(=O)COC(=O)c2cnc(Cl)c(Cl)c2)cc1 (stereo not given)	21µM*	-10%	?	3%	3%
C/C(=N\N=C1\NC(=O)C(CC(=O)Nc2ccc(C)c(Cl)c2)S1)C(C)(C)C (stereo not given)	21%	-23%	8%	21%	8%
CCCCn1c(O)c(C=NCCCN(C)C)c(=O)[nH]c1=O	-12%	-5%	-16%	-18%	5%
CN1C(=O)[C@@](O)(c2cn(C)c3ccccc23)c2ccccc21	-6%	.	-8%	.	.
COc1cccc(CN2CCN(Cc3cc4ccccc4o3)CC2CCO)c1 (stereo not given)	-14%	5%	?	6%[1.91 µM]	.
CC(=O)C1(O)CCC2C3CCC4CC(O)CCC4(C)C3C(=O)CC21C (stereo not given)	13%	.	1%	.	.
COc1ccc(N2CCN(Cc3nc4ccsc4c(=O)[nH]3)CC2)cc1	-4%	2%	-4%	14%	5%
CCN1C=CC2=C(C#N)C(N)C(C#N)(C#N)C(c3ccccc3C(F)(F)F)C2C1 (stereo not given)	?	0%	23µM*	?	0%
Cn1c(SCC(=O)Nc2cccc(F)c2)nnc1-c1cc2ccccc2o1	-11%	-6%	-22%	9%	2%
O=C(Nc1ccncc1)c1ccccc1F	?	0%	-26%	2%	-1%
Cn1cc(CN2CCC(C(O)c3cccs3)CC2)c(-c2cccc(Cl)c2)n1 (stereo not given)	5%	-16%	-19%	3%	3%
Cc1ccc(/C=C/C(=O)c2ccccc(=O)c2O)c(C)c1	15µM*	?	21µM*	7.1µM*	9%
O=C(Nc1cccc(NC(=O)C2CC3CCCC(C2)C3=O)n1)C1CC2CCCC(C1)C2=O (stereo not given)	?	?	18µM*	?	-3%
Cc1ccnc(NC(=O)COc2ccc3oc4c(c3c2)CCCC4)c1	?	25%	12µM*	77%	-1%
COc1ccc(Cc2nnc(N/N=C/c3ccc(N(C)C)cc3)[nH]c2=O)cc1OC	-22%	-15%	-5%	-40%	0%
CCCCC(=O)NC(=S)NNC(=O)CCc1ccccc1	21µM*	-7%	21µM*	11µM*	4%
O=C(O)c1cccc(Cn2cccn2)c1	-10%	-1%	2%	26%	-1%
Cc1ccc(S(=O)(=O)N2C3CCCCC3O[C@H]2CC(=O)c2ccccc2)cc1 (stereo not given in full)	9%	.	?	.	.
O=C(N/N=C/c1cccc2ccccc12)c1cccs1	26µM*	0%	?	-29%	.
COc1cccc(C2CC(=O)Nc3n[nH]c(-c4ccccc4)c32)c1OC (stereo not given)	-22%	-2%	-17%	-16%	6%
Cc1c(NC(=O)c2cccc(S(=O)(=O)N(C)c3ccccc3)c2)c(=O)n(-c2ccccc2)n1C	4%	.	6%	.	.
O=C(CSc1nc(=O)n(CCCN2CCOCC2)c2c1CCC2)Nc1ccc(F)cc1F	5%	.	-3%	.	0%
SMILES	DT40 TDP1 CPT	Gal4-VP16 FLuc	TDP1 cell noCPT	RORgamma inh	TDP1 block
COc1cccc(-c2nn(C)c3sc(C(=O)NCCCN(C)Cc4ccccc4)cc23)c1	?	-2%	16µM*	-27%	.
COc1cc(C(=S)N2CCOCC2)cc(OC)c1OC	5%	-4%	1%	26%	-2%
O=C(NC1CCS(=O)(=O)C1)c1ccc(Br)s1 (stereo not given)	-4%	.	11%	.	100µM*
Brc1ccccc1-c1nnc2sc(-c3ccc4c(c3)OCCO4)nn12	12µM*	-3%	23µM*	18%	5%
COc1ccc(CCNC(=O)CCc2c(C)nc3c4c(C)cc(C)nc4nn3c2C)cc1OC	?	.	16µM*	.	0%
Nc1nc(N)c2c(ccc3nccc32)[nH]1	1.8µM*	-6%	1µM*	-15%	-8%
O=C1/C(=C/c2ccccc2)CCCc2ccccc21	-16%	-10%	?	?	4%
O=C1CC(c2cccs2)Cc2nc(NCC3CCCO3)ncc21 (stereo not given)	-11%	-7%	-25%	?	2%
FC(F)(F)c1cc(Oc2ccccc2)nc(-c2ccccn2)n1	2%	-14%	?	?	4%
COc1ccc(NC(=O)c2cc(C3CCCCN3C(=O)c3cc(C(C)(C)C)nn3C)on2)c(C)c1 (stereo not given)	?	.	21µM*	.	.
NC(=S)N=Nc1c(O)[nH]c2c(Br)cc(Br)cc12	?	11µM*	21µM*	3.5µM*	5%
COc1cc(C(C2=C(O)CC(C)(C)CC2=O)C2C(=O)CC(C)(C)CC2=O)cc(OC)c1OC (stereo not given)	0%	1%	12%	6%	2%
COc1ccc(-n2c(C)nc3c(cnn3-c3ccc(C)c(C)c3)c2=O)cc1Cl	?	.	?	.	2%
O=C(NC1CCS(=O)(=O)C1)c1cccs1 (stereo not given)	17%	-9%	-16%	-4%	-8%
CCOc1ccccc1CN1CCCC(CNS(=O)(=O)c2ccc(OC)cc2)C1 (stereo not given)	?	-9%	?	-1%	-1%
Fc1ccc(-c2nnc3n2CCCCC3)cc1	1%	0%	-6%	-3%	-6%
Cc1cc(C2N=C(N)Nc3nc4ccccc4n32)c(C)n1-c1ccccc1Cl (stereo not given)	21µM*	-4%	?	-28%	0%
CCc1ccc(NC(=O)CC2C(=O)N(c3cccc(OC)c3)C(=O)N2CCOC)cc1 (stereo not given)	-13%	.	12%	.	3%
NC(=NC1CCCCC1)c1ccc(Cl)cc1	-5%	-2%[10 µM]	-6%	-18%	5%
CCOC(=O)[C@]12CCCC=C1N(Cc1ccco1)C(=O)[C@H](CC(=O)N1CCOCC1)C2	-7%	.	-19%	.	.
CCCCCCN1C=CC(=C/C=C(\C#N)C(=O)OCC)C=C1	?	-2%	16µM*	1%	6%
COc1ccccc1CNC(=O)c1cc2sccc2n1Cc1ccc(F)cc1	21µM*	.	23µM*	.	-1%
COc1ccccc1CN(Cc1cc2cc(C)cc(C)c2[nH]c1=O)Cc1nnnn1CC1CCCO1 (stereo not given)	?	-4%	23µM*	?	3%
Cc1ccc(NC(=O)[C@@H]2CCCN2C(=O)[C@@H]2Cc3ccccc3CN2)c(C)c1	3%	22%	1%	2%	2%

Compound activity (PubChem BioAssay)
